Screen size: about 4,300 compounds; about 4,000 (93%) were called active. The set was probably picked from earlier hits. The list is a sample of the results. Unmarked numbers belong to inactive results.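 How the source made its calls: active means inhibition above its plate's cutoff, the mean test-well inhibition plus 3 SD (cut at about 4.8% in these data); inactive means the rest.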

A short description of the test: displacement of TO-PRO-1 from CAG DNA duplex, counter-screen for rCAG RNA repeat binder project, biochemical, fluorescence, TO-PRO-1 dye, d(CAG) DNA oligo (AID 652068).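 Further: 0% = DNA dye mix with DMSO and 100% = 100 µM mitoxantrone; hits displace the dye from DNA and so lower well fluorescence.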 As to conditions: d(CAG) DNA oligo TO-PRO-1 dye displacement, at 3 µM, hits give high values.
One may read the inhibition as the relative decrease from the control value, in per cent. As to `COc1ccc(Cl)cc1-n1c(=S)sc2c(=O)n(-c3ccc(F)cc3)c(SCC(=O)O)nc21`, the inhibition is 8.24% (active).

For the molecule `Cc1ccc(C)c(Cn2nnc3c(=O)[nH]c(C(=O)Nc4ccc(F)cc4)nc32)c1`, the inhibition was 11.1% (active).

As for `CC(=O)Nc1ccc(S(=O)(=O)Nc2nc(-c3ccc(C(C)(C)C)cc3)cs2)cc1`, the inhibition was 30.7% (active).

`C=CCNc1nc(N)c(C(=C(C#N)C#N)c2ccccc2)s1`: the inhibition was 9.76% (active).

Turning to `Cc1ccccc1-n1c(SCC(=O)Nc2cccc3ccccc23)nc(O)cc1=O`, the inhibition is 7.03% (active).

Turning to `CC1(C(=O)NS(=O)(=O)Cc2cccc(Cl)c2)CCN1C(=O)Cc1ccc(Cl)cc1Cl` (stereo not drawn), the inhibition was 36.2% (active).

As for `O=C(O)c1ccc(NN=CC2=C(N3CCOCC3)/C(=C/c3ccccc3)CC2)cc1`, the inhibition is 30.8% (active).

In the case of `COC(=O)c1ccc(COc2ccc(/C=C/C(=O)c3ccc(OC)c(CSCC(=O)O)c3)cc2OC)cc1`, the inhibition is 24.1% (active).

`O=C(O)c1ccccc1/C=N/Nc1ccc(S(=O)(=O)Nc2ccc(Cl)cc2)cc1[N+](=O)[O-]`: the inhibition is 27.1% (active).

For `Cc1ccc2nc(N3C(=O)C(O)=C(C(=O)c4ccco4)C3c3cccc(O)c3)sc2c1` (stereo not drawn), the inhibition was 37.6% (active).

On to `C[C@H]([C@@H](O)[C@@H](O)[C@@H](C)C(C)(C)C)[C@H]1CC[C@H]2C3CC[C@H]4C[C@H](OS(=O)(=O)O)[C@@H](OS(=O)(=O)O)C[C@]4(C)[C@H]3CC[C@]12C` (stereo partly drawn), for which the inhibition was 61.2% (active).

Consider `O=C(Nc1ccc2c(c1)CCC2)c1cccc(S(=O)(=O)Nc2ccccc2Cl)c1`, for which the inhibition was 10.7% (active).

For `O=C1Oc2ccccc2C(=O)/C1=C/c1ccccc1O`, the inhibition is 10.7% (active).

Consider `CCc1ccc(OC(C)C(=O)Nc2ccc(S(=O)(=O)Nc3cc(C)on3)cc2)cc1` (stereo not drawn), for which the inhibition is 5.12% (active).

On to `Cc1ccc(Cn2c(SCC(=O)N/N=C/c3ccccc3OCC(=O)O)nc3ccccc32)cc1`, for which the inhibition was 23% (active).

For `Cn1c2ccccc2c2cc(/C=C(\NC(=O)c3ccccc3)C(=O)NCC(=O)O)ccc21`, the inhibition was 12.6% (active).

Turning to `O=C(COC(=O)c1ccc(NS(=O)(=O)c2cccs2)cc1O)Nc1ccc(F)cc1`, the inhibition is 5.07% (active).

With `O=c1oc(-c2ccccc2NS(=O)(=O)c2ccc(Cl)cc2)nc2ccccc12`, the inhibition is 8.49% (active).

In the case of `CCOc1cc(C)ccc1OCc1nnc(SCC(=O)Nc2cccc(C(=O)O)c2)n1-c1ccccc1`, the inhibition was 11.8% (active).

For the molecule `Cc1ccc(-c2csc(C(C#N)=C(O)CN3CCN(C(=O)c4ccco4)CC3)n2)cc1`, the inhibition was 18.7% (active).

In the case of `O=[N+]([O-])c1cc(Br)c(O)c(/C=N/Nc2nc3ccccc3s2)c1`, the inhibition is 83.5% (active).

Take `COc1ccc(NS(=O)(=O)c2cc(C(=O)Nc3ccccc3C(=O)O)ccc2C)cc1`: the inhibition is 18.6% (active).

For `COc1cc(/C=C2/C(=O)NN(c3cccc(Cl)c3)C2=O)cc(Br)c1O`, the inhibition is 9.22% (active).

As for `O=C(Nc1ccc(S(=O)(=O)Nc2nccs2)cc1)c1cccc(S(=O)(=O)N2CCOCC2)c1`, the inhibition is 5.67% (active).

For the molecule `Cc1ccc2cc(/C=N/Nc3ccc(C(=O)O)cc3)c(Cl)nc2c1`, the inhibition was 12% (active).

With `Cc1cc(C)cc(OCC(=O)Nc2cc(NC(=O)COc3cc(C)cc(C)c3)cc(C(=O)O)c2)c1`, the inhibition was 39.1% (active).

In the case of `CCOc1ccc(-n2c(O)c(/C=N/Nc3nnc(C)c(=O)[nH]3)c3ccccc3c2=O)cc1`, the inhibition was 22.9% (active).

Regarding `O=C(N/N=C/c1c(Cl)[nH]c2ccccc12)c1sc2ccccc2c1Cl`, the inhibition is 17.5% (active).

Consider `CCSc1nsc(NC(=O)Nc2cccc(C(C)=O)c2)n1`, for which the inhibition is 12.6% (active).

Turning to `O=C(O)c1ccc(NC(=O)c2cn(-c3ccccc3)nc2-c2ccc(Cl)cc2)cc1`, the inhibition is 23.2% (active).

Take `Cc1cc(F)ccc1S(=O)(=O)Nc1ncnc2scc(-c3ccc(F)cc3)c12`: the inhibition is 34.7% (active).

In the case of `NC(c1ccccc1)c1csc(NC(=O)Nc2cccc(C(F)(F)F)c2)n1` (stereo not drawn), the inhibition is 15.2% (active).

For the molecule `COc1ccc(Cc2nnc(SCC(=O)Nc3ccc(C)c(Cl)c3)[nH]c2=O)cc1`, the inhibition was 24.4% (active).

On to `CCOc1ccc(C(=O)Nc2ccc(S(=O)(=O)Nc3cc(C)on3)cc2)cc1`, for which the inhibition was 6.38% (active).

As to `O=C(Nc1ccc(S(=O)(=O)Nc2nccs2)cc1)c1cc(-c2ccncc2)nc2ccccc12`, the inhibition was 29.6% (active).

On to `COc1cccc(-c2coc3cc4oc(=O)c(CC(=O)O)c(C)c4cc23)c1`, for which the inhibition was 11.6% (active).

Regarding `Cc1ccc(-n2c(SCC(=O)Nc3ccc(S(=O)(=O)Nc4nccs4)cc3)nnc2-c2ccccn2)cc1`, the inhibition is 23.8% (active).

As for `CC(C(=O)Nc1ccc(O)c(C(=O)O)c1)N1C(=O)/C(=C/c2cccs2)SC1=S` (stereo not drawn), the inhibition is 42.3% (active).

For `N#CCC(=O)Nc1ccc(C(=O)OCC(=O)Nc2sc3c(c2C#N)CCCC3)cc1`, the inhibition is 17% (active).

With `Nc1cccc(-c2cc(-c3ccccc3)nc(-c3cccc(N)c3)n2)c1`, the inhibition was 6.95% (active).

For `COCCNC(=O)Nc1ccc2nc(-c3ccco3)c(-c3ccco3)nc2c1`, the inhibition was 28.6% (active).

Regarding `Cc1ccc(NC(=O)CSc2nc(CSc3ccc(C)cc3)cc(=O)[nH]2)cc1`, the inhibition was 16.7% (active).

Take `Cc1ccc(Nc2nc(CSc3nnnn3-c3ccccc3)cc(=O)[nH]2)cc1`: the inhibition is 16.6% (active).

For `CC(C)c1ccc(CC(=O)N2CCC2(C)C(=O)NS(=O)(=O)c2ccc(C(C)(C)C)cc2)cc1` (stereo not drawn), the inhibition was 25.3% (active).

Consider `COc1ccccc1C1C(C#N)=C(N)Oc2c1c(-c1ccccc1)nn2-c1ccccc1` (stereo not drawn), for which the inhibition was 12% (active).

`COc1ccc(Br)cc1/C=N/Nc1ccc(S(=O)(=O)Nc2ccccc2C(=O)O)cc1[N+](=O)[O-]`: the inhibition was 71.3% (active).

Take `COc1ccc(C(N)c2csc(NC(=O)Nc3cccc(C(F)(F)F)c3)n2)cc1` (stereo not drawn): the inhibition is 10.1% (active).

On to `COc1cc2ccccc2cc1C(=O)Nc1ccc(S(=O)(=O)Nc2cc(C)on2)cc1`, for which the inhibition was 23.6% (active).

As for `O=C(O)c1cccc(NC(=O)c2cc(-c3cccc(Cl)c3)nc3ccccc23)c1`, the inhibition is 14.3% (active).

In the case of `O=C(Nc1ccccc1)Nc1nnc(COc2ccccc2F)s1`, the inhibition is 24.9% (active).

As for `O=[N+]([O-])c1cc(Cl)cc(/C=N/NC(=S)Nc2cc(S(=O)(=O)N3CCOCC3)ccc2Cl)c1O`, the inhibition was 84.8% (active).

In the case of `CC(C)(C)C1C/C(=C/c2ccco2)C(=O)/C(=C/c2ccco2)C1` (stereo not drawn), the inhibition is 17.1% (active).

Take `COc1ccc(OCC(=O)Nc2nnc(-c3ccco3)s2)cc1`: the inhibition was 8.39% (active).

For the molecule `O=C1/C(=C/c2ccc(F)cc2)SC(=S)N1NS(=O)(=O)c1ccccc1`, the inhibition is 11.9% (active).

As for `COc1cccc(/C=N/Nc2ccc(S(=O)(=O)Nc3ccccc3C(=O)O)cc2[N+](=O)[O-])c1O`, the inhibition was 79.1% (active).

For `CC1CCCCN1S(=O)(=O)c1ccc(C(=O)Nc2nnc(-c3cccs3)o2)cc1` (stereo not drawn), the inhibition was 14.2% (active).

Regarding `NC(c1csc(NC(=O)Nc2cccc(C(F)(F)F)c2)n1)C1CCCCC1` (stereo not drawn), the inhibition was 4.91% (active).

Take `COc1ccc(NS(=O)(=O)c2cc(NC(=O)CC(=O)c3ccc([N+](=O)[O-])cc3)ccc2C)cc1`: the inhibition is 19% (active).

Turning to `CC(C)=CCCC1(C)C=Cc2c(ccc3c2[nH]c2cc(O)c(C)cc23)O1` (stereo not drawn), the inhibition was 15.3% (active).

Take `Cc1ccc(CNC(=O)C2CCN(S(=O)(=O)c3ccc4nc5c(c(C(=O)O)c4c3)CC(C)CC5)CC2)cc1` (stereo not drawn): the inhibition is 11.1% (active).

As to `Cc1ccc(S(=O)(=O)NCCC(c2ccccc2)c2ccccc2)cc1C(=O)O`, the inhibition was 5.44% (active).

For `CC(C)c1nc(SCC(=O)Nc2cccc(C(=O)O)c2)c2c3c(sc2n1)CCCC3`, the inhibition is 20% (active).

As for `NS(=O)(=O)c1ccc(N=Nc2c(O)[nH]c3ccc(Br)cc23)cc1`, the inhibition was 9.96% (active).

Regarding `O=C(Nc1cccc(F)c1)c1cc(-c2ccco2)nc2ccccc12`, the inhibition is 3.28%.

As to `N#Cc1c(NC(=O)C2CC(Cl)=CCC2C(=O)O)sc2c1CCCCC2` (stereo not drawn), the inhibition is 9.19% (active).

In the case of `Cc1oc2c(F)c(F)c(F)c(F)c2c1S(=O)(=O)Nc1cccc(C(F)(F)F)c1`, the inhibition is 13.1% (active).

In the case of `O=C(NC(=S)Nc1ccccc1C(=O)O)c1ccc(-c2ccc(Br)cc2)o1`, the inhibition was 40.4% (active).

Take `COc1ccc(C(=O)Nc2cccc(/C=C(/CCC(=O)O)c3nc4ccccc4s3)c2)cc1`: the inhibition was 33.5% (active).

In the case of `C=C1c2c(Cl)ccc(O)c2C(O)=C2C(=O)[C@]3(O)C(O)=C(C(N)=O)C(=O)[C@@H](N(C)C)[C@@H]3[C@@H](O)C12` (stereo partly drawn), the inhibition is 38% (active).

In the case of `CCc1nnc(NS(=O)(=O)c2ccc(NC(=S)NC(=O)c3cccs3)cc2)s1`, the inhibition was 16.6% (active).

Consider `Cc1ccc(SC(CC(=O)c2ccc(C(C)(C)C)cc2)C(=O)O)cc1` (stereo not drawn), for which the inhibition was 12.6% (active).

In the case of `CCOC(=O)C1Nc2ccc(C(F)(F)F)cc2C2C=CCC12` (stereo not drawn), the inhibition was 9.84% (active).

Take `O=C(N/N=C/c1cccnc1)c1cc2ccccc2cc1O`: the inhibition is 4.9% (active).

On to `Cc1ccc(Nc2nc(-c3ccc(O)cc3O)cs2)nc1`, for which the inhibition is 13% (active).

`CC(=O)Nc1ccc(C(=O)Nc2nc(-c3cc(C)n(Cc4ccccc4)c3C)cs2)cc1`: the inhibition was 14.6% (active).

For the molecule `O=C(CCc1ccccc1Cl)Nc1ccc(S(=O)(=O)Nc2nccs2)cc1`, the inhibition is 10.9% (active).

`Cc1cc(Br)cn2c(Cc3cccc(F)c3)c(-c3cccc(Br)c3)nc12`: the inhibition was 2.14%.

For `N#Cc1ccccc1CN1C(=O)S/C(=C/c2cccn2-c2cccc(C(=O)O)c2)C1=O`, the inhibition is 25.7% (active).

Consider `CSc1ccc(C=Nn2c(-c3ccc(F)cc3)n[nH]c2=S)cc1`, for which the inhibition is 11.3% (active).

`CN(C)S(=O)(=O)c1cccc(-c2nn(-c3ccccc3)cc2/C=C2\SC(=S)N(CC(=O)O)C2=O)c1`: the inhibition was 55.3% (active).

As to `Cc1cc(NS(=O)(=O)c2ccc(NC(=O)CSc3nnc(SCc4ccc(F)cc4)s3)cc2)nc(C)n1`, the inhibition is 13% (active).

`COc1ccc(-c2cc(C(=O)NC(Cc3c[nH]c4ccccc34)C(=O)O)c(C)o2)cc1OC` (stereo not drawn): the inhibition was 16.9% (active).

For `Cc1nnc(SC(C(=O)Nc2cc(Cl)cc(Cl)c2)c2ccccc2)[nH]c1=O` (stereo not drawn), the inhibition was 28% (active).

Values taken from PubChem BioAssay AID652068 (The Scripps Research Institute Molecular Screening Center, 2013).
